# A3A deaminase = blocks human APOBEC3A ssDNA deamination; P31941; recombinant A3A, FAM/TAMRA ssDNA deamination fluorescence; inhibition, % at 20 µM; hit rate 0.41% among 330,000; AID 493011;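 active means at least 40% inhibition at 20 µM here, with at most 30% in a related deaminase screen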;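 further: plate controls were A3A with DMSO for no effect and wells lacking A3A enzyme for full effect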
# PABP1 MLLE inh = blocks PAM2 peptide binding to the PABP1 MLLE domain; hit rate 0.36% among 360,000; inhibition, % at 20 µM; GST-MLLE / FITC-PAM2 fluorescence polarization; in the data active means inhibition above about 35%, passing the limit was not always enough;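 further: plate controls were DMSO wells with GST-MLLE for no effect and wells lacking GST-MLLE protein for full effect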
# PHOSPHO1 inh = inhibitors of human PHOSPHO1 phosphatase; Q8TCT1; recombinant PHOSPHO1, absorbance phosphatase assay; inhibition, % at 13.3 µM; hit rate 1.1% among 290,000; in the data active means inhibition above about 60%
# Target sequence (Q8TCT1 whole entry, looked up): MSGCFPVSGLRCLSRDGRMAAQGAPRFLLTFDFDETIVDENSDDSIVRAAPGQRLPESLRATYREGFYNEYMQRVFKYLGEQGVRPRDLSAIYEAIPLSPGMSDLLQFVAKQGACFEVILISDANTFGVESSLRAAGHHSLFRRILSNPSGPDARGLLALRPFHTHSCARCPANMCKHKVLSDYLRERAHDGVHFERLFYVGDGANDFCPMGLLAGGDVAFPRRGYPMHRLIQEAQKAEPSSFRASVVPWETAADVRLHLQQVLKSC
# APOBEC3G inh = blocks human APOBEC3G single-stranded DNA deamination. Q9HC16. recombinant A3G, ssDNA deamination FAM/TAMRA fluorescence. inhibition, % at 20 µM. AID 493012. hit rate 0.28% among 330,000;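 active means inhibition of at least 40% at 20 µM, with no more than 30% in the related APOBEC3A deaminase screen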;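 further: plate controls were DMSO wells with A3G for no effect and wells lacking A3G enzyme for full effect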
# eIF4H FP inh = inhibitors of RNA binding by human eIF4H. Q15056. inhibition, % at 35 µM. AID 2012. eIF4H fluorescence polarization binding assay. hit rate 0.94% among 290,000;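 further: calls also rest on retests at 20 µM and on dose response follow-up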
# PABP FP inh = blocks human PABP binding to poly(A) RNA; P11940; fluorescence polarization; calls only at 35 µM; hit rate 1% among 290,000;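 further: calls also rest on retests at 20 µM and on dose response follow-up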
# * marks the source's active call; other numbers are inactive results; i = inactive; ? = inconclusive; . = no result shown; + = active, no number. Most compounds without a hit are left out; they make up all but 2.6% or so of the library. Unless noted, how the calls were made is not given here.
SMILES,A3A deaminase,PABP1 MLLE inh,PHOSPHO1 inh,APOBEC3G inh,eIF4H FP inh,PABP FP inh
O=C(NNC(=S)NC(=O)c1ccccc1[N+](=O)[O-])c1ccccc1O,-4,16,-16,1,16,i
COc1ccccc1/C=N/NC(=O)c1nnn(-c2nonc2N)c1-c1cccs1,-5,12,-8,-2,-4,i
COc1ccc(NC(=O)N2C3CCCC2CC(NC(=O)c2ccccc2)C3)cc1 (centres undefined),6,1,27,-11,1,i
O=C(COc1ccc(Cl)cc1Br)NC(=O)NC1CCCC1,0,5,.,-6,.,.
FC(F)(F)c1ccc2c(c1)NCC1CCCN21 (centres undefined),-7,-8,15,-13,53*,+
Cc1ccc(C2NC(=S)NC3=C2C(=O)CCC3)cc1 (centres undefined),-8,-37,30,-1,0,i
CCc1ccccc1NCC(=O)Nc1ccccc1C(=O)OC,0,2,-4,-4,+,i
O=C1Nc2ccccc2C(=O)N2[C@H](c3ccccc3)[C@@H]3C(=O)N(Cc4ccccc4)C(=O)[C@@H]3[C@H]12,5,0,15,-4,3,i
Cc1[nH]c(=O)[nH]c(=O)c1/C=C/C(=O)OCC(C)C,0,8,-4,-3,?,+
Oc1ccccc1C=NC(c1ccccc1)C(O)c1ccccc1 (centres undefined),-3,-2,5,-5,7,i
CCn1c(-c2ccc(C(C)(C)C)cc2)n[nH]c1=S,1,-3,-2,23,-9,i
CC(C)(C)c1ccc(OCC(O)CSc2ncn[nH]2)cc1 (centres undefined),-3,28,80*,-12,-46,i
CCC(=O)c1ccc(OCC(=O)OC(C)C(=O)Nc2c(C)n(C)n(-c3ccccc3)c2=O)cc1 (centres undefined),.,-46,.,.,.,.
CC(C)C/C(O)=C/c1nc2cc(Cl)ccc2oc1=O,1,13,10,3,79*,+
Cc1[nH]c(=S)c(C#N)c(C)c1C(=O)Nc1ccccc1,-6,7,95*,25,-4,i
COC(=O)c1ccc(C(=O)OC)c(NC(=O)COC(=O)CC2CC3CCC2C3)c1 (centres undefined),-3,0,6,-4,2,i
Cc1cccc(OCCCC(=O)Nc2ccc(S(=O)(=O)Nc3nccs3)cc2)c1C,5,12,11,-4,4,i
CC(C)CSc1nc2c(c(=O)[nH]c(=O)n2C)n1CC(O)COc1cccc2ccccc12 (centres undefined),.,-24,88*,.,8,i
Cc1ccc(Cl)c(OC(=O)C2CSC3(C)CCC(=O)N23)c1 (centres undefined),-4,2,.,-6,.,.
CCn1c(SCC(=O)Nc2ccc3c(c2)OCCO3)nnc1-c1ccco1,-1,-4,-1,-2,-6,i
COc1ccc(C)cc1NC(=O)CSc1nnc(COc2ccc(C)cc2)n1Cc1ccco1,-6,-51,39,-7,-9,i
O=C(Cc1ccc(F)cc1)c1ccc(O)cc1O,-2,21,0,-7,75*,+
CCCCSc1nnc(-c2ccccc2N)c(=O)[nH]1,-2,0,90*,-6,-1,i
COc1cccc(C(O)c2nc3ccccc3n2C(C)C)c1 (centres undefined),-2,-7,-1,-7,-2,i
COc1cccc(/C=N/Nc2ccc(S(=O)(=O)O)cc2)c1O,-1,-1,92*,-6,19,i
SMILES,A3A deaminase,PABP1 MLLE inh,PHOSPHO1 inh,APOBEC3G inh,eIF4H FP inh,PABP FP inh
O=[N+]([O-])c1ccccc1/C=N\Nc1nccs1,-7,2,.,2,-5,i
Cc1sc2c(c1C)C(=O)NC(c1cccc(O)c1)N2 (centres undefined),1,.,100*,25,3,i
O=C1CC(O)(C(F)F)Oc2ccc3ccccc3c21 (centres undefined),1,5,67*,-1,-7,i
O=C(O)C1Nc2c(C(=O)N3CCOCC3)cccc2C2C=CCC12 (centres undefined),95,31,63*,77,99*,+
C=CCn1c(C)cc(C(=O)CSc2nc3ccccc3[nH]2)c1C,-3,-50,15,-7,13,i
CCC1CC2(C)NC(=O)c3c(sc4c3CC(C)(C)OC4)N2C1=O (centres undefined),-3,29,84*,15,-4,i
COc1ccccc1NS(=O)(=O)c1ccc(O)c(NC(=S)NCC2CCCO2)c1 (centres undefined),6,40*,-63,12,0,i
O=C(Nc1cc(S(=O)(=O)N2CCCCC2)ccc1N1CCCCC1)c1ccncc1,-3,-15,6,-3,-1,i
CCCCN(C(=O)Cc1coc2cc(C)c(C)cc12)c1c(N)n(Cc2ccccc2)c(=O)[nH]c1=O,1,-6,.,-9,.,.
COc1ccc(OCc2n[nH]c(=S)o2)cc1,-4,-112,88*,-7,-7,i
Cc1cc2cc(CNC(=S)Nc3ccc(OC(F)(F)F)cc3)ccc2n1C,-1,46*,-14,5,77,i
CCCn1c(=O)c2ccccc2n2c(SCC(=O)c3cc(C)n(CC4CCCO4)c3C)nnc12 (centres undefined),.,.,66*,.,1,i
CN(C)[C@@H]1C(=O)C(C(=O)NCN2CCCC2)=C(O)[C@@]2(O)C(=O)C3=C(O)c4c(O)cccc4[C@@](C)(O)C3CC12 (some centres undefined),.,.,1,.,96,i
Cc1cc(-c2nnc(-c3cccc(C(F)(F)F)c3)o2)no1,-2,-3,36,-8,-1,i
CN(c1ccccc1)S(=O)(=O)c1cccc(C(=O)NC2CCCCC2)c1,-1,85*,.,-4,.,.
C#Cc1ccc([C@@H]2C=C(C(=O)OCC=C)O[C@H](OCC)[C@H]2CCCO)cc1,-7,7,26,-10,88*,i
CCN(CC)C(=O)CC(c1ccc(F)cc1)c1ccc(OC)cc1 (centres undefined),-5,-1,2,-4,-16,i
C/C(=N\NC(=O)CO/N=C(\C)c1cccs1)c1ccc(N)cc1,7,-10,30,2,2,i
CN(C)c1ccc(C(=S)N2CCN(S(=O)(=O)c3ccccc3)CC2)cc1,-7,13,28,-2,3,i
O=C(Cn1cnc2c(nnn2-c2ccccc2)c1=O)N1CCOCC1,-4,-5,6,-15,+,+
Cc1ccccc1-c1cnc(C(O)c2c(C)cccc2C)[nH]1 (centres undefined),.,-11,.,.,.,.
